These results are taken from the OligoGym collection.
Further: reference of the scale not given here.

The target of the first assay is RAB28. The experiment in a line: pooled miR-30 sensor sort-seq; sequence = guide strand. The following applies: shRNA.
On to TTAACAGTCCTTGACATAGGTT, for which the sensor-assay potency score (higher = more potent) was -0.695.
In the case of TAACAGTCCTTGACATAGGTTC, the sensor-assay potency score (higher = more potent) was -0.143.
Sequence TATTGTTCGCATATGCTCCAAA registered a sensor-assay potency score (higher = more potent) of -0.803.
TTTGTTTGTACTGTTTCCCAAA showed a sensor-assay potency score (higher = more potent) of -0.914.
Regarding TTATCCAACATTTTGCCTCCTA, the sensor-assay potency score (higher = more potent) was determined as 0.54.
Still for that read-out and setting: then ATTTGTAATATCATATACCAAG, with -1.51; and TTTGATAATTTGTAATATCATA, with -1.64; and TATTTATCCAACATTTTGCCTC, with -0.421.
The same measure, in the same setting: then TTATTGTTCGCATATGCTCCAA, with -0.667.
TTGAAGGGTAACATTCAAGTTT: the sensor-assay potency score (higher = more potent) was -0.65.
Turning to TAGTTAAGGAGGTCTTCCCGGA, the sensor-assay potency score (higher = more potent) is -0.69.

The target in the next assay is RAB3D. The description is as above. To be noted: shRNA.
TTGAACATATAGTCGAAGTTCT showed a sensor-assay potency score (higher = more potent) of 0.33.
On the same count and under the same terms, as for TTCTGATCTGCTGCATCCCGTG, the figure is -1.02; as for TGAACCATCTTCCACCAGCTTG, -1.09.
On the same count and under the same terms, as for TTGACCTTGAAATCGATGCCCA, the figure is -0.115; as for TTCACATTGATGTTCTCCTTGG, -0.53; as for TTGATGTTCTCCTTGGCACTGG, -0.145.
Turning to TATCAGTAGCAGTTTGAACATA, the sensor-assay potency score (higher = more potent) was -1.09.
Take TAAGCTAGAAGGCACCACGGAT: the sensor-assay potency score (higher = more potent) is -0.984.
Same read-out and setting: then TAGCAGTTTGAACATATAGTCG, with -0.969; and TATAGTCGAAGTTCTGATCTGC, with 0.851.
In turn, TTGGAATCCAGAAAGTTCGTGG came in with a sensor-assay potency score (higher = more potent) of 0.567.
The same measure, in the same setting: as for TTGCTGCCTGAGCTGGAGCTGG, the figure is -1.52.
